Hit rate of the full screen: of about 340,000 compounds, about 2,100 (0.62%) were called active.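 The calls were made as follows: active = first-screen hits whose inhibition reached a set limit at any dose in the follow-up dose series; inconclusive = inhibition above the set first-screen limit but never retested; inactive = the rest.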 A selection follows. Measured potencies and affinities stand elsewhere.
biological target: Rac GTPase-activating protein 1 (Homo sapiens) (UniProt Q9H0H5); experiment: MgcRacGAP GTPase-activating activity inhibitors, confirmation, biochemical, ADP Hunter fluorescence, primary and confirmatory (AID 624330); conditions: MgcRacGAP-stimulated Rac1 GTP hydrolysis, at 30 µM, hits give high values, GST-tagged Rac1 F28L mutant substrate;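 also: fluorescence reports GDP produced by GAP-driven GTP hydrolysis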
Sequence (Q9H0H5 whole entry, looked up): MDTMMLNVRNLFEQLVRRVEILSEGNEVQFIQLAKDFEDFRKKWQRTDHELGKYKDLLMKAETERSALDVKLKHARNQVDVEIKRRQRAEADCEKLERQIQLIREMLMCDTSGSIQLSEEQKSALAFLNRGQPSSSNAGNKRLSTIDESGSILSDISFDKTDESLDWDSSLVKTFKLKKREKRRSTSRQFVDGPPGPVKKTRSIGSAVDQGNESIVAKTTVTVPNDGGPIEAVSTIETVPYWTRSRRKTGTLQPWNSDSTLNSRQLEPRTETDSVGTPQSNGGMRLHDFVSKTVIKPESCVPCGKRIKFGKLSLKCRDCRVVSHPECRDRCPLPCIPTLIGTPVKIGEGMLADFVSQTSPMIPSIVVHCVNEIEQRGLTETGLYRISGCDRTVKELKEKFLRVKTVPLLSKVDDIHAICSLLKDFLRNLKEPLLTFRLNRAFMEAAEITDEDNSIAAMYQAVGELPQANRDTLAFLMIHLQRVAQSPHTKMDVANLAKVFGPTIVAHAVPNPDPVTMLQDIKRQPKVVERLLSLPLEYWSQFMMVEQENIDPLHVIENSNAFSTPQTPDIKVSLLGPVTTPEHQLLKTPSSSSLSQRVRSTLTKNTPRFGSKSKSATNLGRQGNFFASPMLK

SMILES	inhibition
Cc1onc(-c2c(Cl)cccc2Cl)c1C(=O)N(C)Cc1ccccc1	12.4% (inactive)
CC(=O)N1CCN(c2ccc(NC(=O)c3ccco3)cc2Cl)CC1	8.65% (inactive)
Cc1sc2nc(SCC(=O)N3CCN(CCO)CC3)n(-c3ccccc3)c(=O)c2c1C	6.94% (inactive)
CCC(Oc1cc(Cl)ccc1Cl)C(=O)NN1C(=O)C2C3CCC(C3=C(C)C)C2C1=O (centres undefined)	4.3% (inactive)
CCCCCCN1C[C@H](n2cc(COC(=O)c3ccccc3)nn2)[C@@H](O)C[C@@H]1c1ccc(C)cc1	2.5% (inactive)
O=C(Nc1ccc(Cl)cc1)N[C@@H]1c2c(ccc3ccccc23)OC[C@@H]1CO	-2.15% (inactive)
COC(=O)c1c(-c2ccccc2)csc1NC1=NS(=O)(=O)c2ccccc21	-0.52% (inactive)
C=CCOc1ccc(/C=N/NC(=O)C(=O)Nc2ccccn2)cc1OC	-2.52% (inactive)
COc1cc(OC)c(OC)cc1/C=N/NC(=O)c1ccc(CSc2nc(C)cc(C)n2)cc1	8.78% (inactive)
COc1ccc(OC)c(/C=N/NC(=O)c2[nH]nc3c2CCc2ccccc2-3)c1	-0.52% (inactive)
COc1ccc(/C=N/NC(=O)c2[nH]nc3c2CCc2ccccc2-3)cc1OC	11.3% (inactive)
COc1ccc(/C=N/NC(=O)c2ccc(CSc3nc(C)cc(C)n3)cc2)c(OC)c1OC	5.29% (inactive)
COc1ccccc1/C=N/NC(=O)c1cccc(NC(=O)c2ccccc2C)c1	6.03% (inactive)
COc1cc(/C=N/NC(=O)c2cccc(NC(=O)c3ccccc3Cl)c2)ccc1O	28.3% (inactive)
COc1ccc(/C=N/NC(=O)C(=O)Nc2ccccn2)cc1OC	13.3% (inactive)
C[C@@H]1CN([C@@H](C)CO)C(=O)CCCn2cc(nn2)CO[C@H]1CN(C)S(=O)(=O)c1ccc(Oc2ccccc2)nc1	15.5% (inactive)
C[C@@]12C(=O)Nc3cc(Cl)ccc3C(=O)N1[C@H]1c3cc(Br)ccc3OC[C@@H]1[C@@H]2c1ccccc1	11.9% (inactive)
O=C(c1cc2nc(-c3ccc(F)cc3)cc(C(F)(F)F)n2n1)N1CCOCC1	10.3% (inactive)
CCN1C(=O)[C@H]2[C@H]3CN=C(SCc4ccc(C(=O)OC)cc4)N3[C@@](CC)(C(=O)OC)[C@H]2C1=O	6.61% (inactive)
O=C(Nc1ccc2nc(-c3cccnc3)[nH]c2c1)c1ccccc1F	5.15% (inactive)
O=C(O)C1CC(c2ccc(F)cc2)=NO1 (centres undefined)	1.2% (inactive)
CC(C)[C@H](NC(=O)OCc1ccccc1)C(=O)OCC(=O)NC1CCCCC1	10.6% (inactive)
Cc1nonc1CN(C)C(=O)CC1C(=O)NCCN1Cc1ccccc1F (centres undefined)	2.81% (inactive)
COc1ccc(/C=N/Nc2ccc(C(=O)O)cc2)cc1OC	12.8% (inactive)

SMILES	inhibition
COc1cc(/C=C/C(=O)CC(=O)/C=C/c2ccc(O)c(OC)c2)ccc1O	27.8% (inactive)
CC(/C=C/c1ccc(O)cc1)=NNc1ccccc1	31.4% (inactive)
Cc1ccc(OCCn2cc(/C=N/NC(=O)c3ccncc3)c3ccccc32)cc1	-10.1% (inactive)
CCN(CC)c1ccc(/C=N/NC(=O)c2c[nH]c3ccccc23)cc1	30.9% (inactive)
CCN(CC)c1ccc(/C=N\NC(=O)c2cccc3cc[nH]c23)cc1	21.1% (inactive)
COc1ccc(OCCn2cc(/C=N/NC(=O)c3ccncc3)c3ccccc32)cc1	4.18% (inactive)
COc1cc(/C=N/Nc2ccc(C(=O)O)cc2)cc(OC)c1OC	-9.42% (inactive)
CN(C(=O)c1cccc(NC(=O)Cc2ccc(NC(=O)C3CCCN(S(=O)(=O)c4cccc([N+](=O)[O-])c4)C3)cc2)c1)C1CCCCC1 (centres undefined)	3.08% (inactive)
O=C(COc1ccc(Cl)cc1)NCc1nnc(SCC(=O)N2CCCc3ccccc32)o1	2.68% (inactive)
COc1ccc(-c2nnc(NC(=O)Cc3ccccc3)o2)cc1	7.81% (inactive)
COc1ccc(CN2CCOCCOCCOCC2)cc1	0.62% (inactive)
C=CCn1c(=O)c2ccccc2n2c(SCC(=O)NCCc3ccccc3)nnc12	6.1% (inactive)
CC(C)n1nc(C(=O)NCCc2ccc(S(N)(=O)=O)cc2)c2ccccc2c1=O	0.38% (inactive)
COc1ccc(CN2C(=O)c3ccccc3C2=O)cc1C(=O)OCC(=O)NC1CCCCC1	7.94% (inactive)
c1ccc2cc(CNCc3cccc4ccccc34)ccc2c1	13% (inactive)
O=C(COC(=O)CN1CCSC1=O)Nc1ccc(F)cc1Cl	2.57% (inactive)
O=C(NCC1COc2ccccc2O1)c1ccc(NC(=O)C2CCCO2)cc1 (centres undefined)	10.6% (inactive)
Cc1nnc(NC(=O)CCn2c(=O)oc3ccccc32)s1	4.88% (inactive)
C=CCSc1ncccc1C(=O)NCCc1ccc(Cl)cc1	10.4% (inactive)
O=C(N/N=C/c1ccccc1O)C1(O)c2ccccc2-c2ccccc21	8.51% (inactive)
COc1ccc(/C=N/NC(=O)C2(O)c3ccccc3-c3ccccc32)cc1	6.06% (inactive)
COc1ccccc1N(CC(=O)Nc1ccc(Cc2ccncc2)cc1)S(=O)(=O)c1ccccc1	0.87% (inactive)
COc1ccc(C(=O)Nc2ccc3c(c2)n(C)c(=O)n3C)cc1OC	3.94% (inactive)
CCS(=O)(=O)N1CCN(C2Cc3ccccc3C2)CC1	13.9% (inactive)

SMILES	inhibition
CC1CCC(N2CCN(S(=O)(=O)Cc3ccccc3)CC2)CC1 (centres undefined)	7.86% (inactive)
CCS(=O)(=O)N1CCN(C2CCC(C)CC2)CC1 (centres undefined)	17.9% (inactive)
O=S(=O)(Cc1ccccc1)N1CCN(C2Cc3ccccc3C2)CC1	9.97% (inactive)
Nc1cc2c(cc1Br)-c1ccccc1C2=NO	7.06% (inactive)
COc1ccc(-c2nn(-c3ccccc3)cc2/C=N/Nc2ccc(Cl)c(C(=O)O)c2)cc1OC	13.5% (inactive)
N#Cc1c(-c2ccccc2)nc(N2CCN(Cc3ccccc3)CC2)[nH]c1=O	0.49% (inactive)
O=C(/C=C/c1cn(-c2ccccc2)nc1-c1cccnc1)NCCN1CCOCC1	11.7% (inactive)
O=C(O)c1cc2ccc(O)cc2oc1=O	4.89% (inactive)
O=c1oc2cc(O)ccc2cc1-c1ccccc1	15.9% (inactive)
O=C(CCCc1nc2ccccc2s1)NC(c1ccccc1)c1ccccc1	6.29% (inactive)
O=C(CN1N=C(c2ccccc2)CCC1=O)NCc1ccccc1	6.27% (inactive)
COc1cc(CN(C)C(=O)C(=O)c2c[nH]c3ccccc23)ccc1O	8.17% (inactive)
O=C(c1cc(-c2ccc(Cl)c(Cl)c2)on1)N1CCN(c2ccccc2)CC1	4.94% (inactive)
COc1ccccc1NC(=O)c1cccs1	0.52% (inactive)
COc1ccc(NC(=O)c2cccs2)cc1	8.32% (inactive)
COc1cc(NC(=O)c2cccs2)c(OC)cc1NC(=O)c1cccs1	4.2% (inactive)
COc1ccc(NC(=O)c2ccc(NC(=O)c3cccs3)cc2)cc1	2.51% (inactive)
O=C(c1ccco1)N1CCc2ccccc21	3.81% (inactive)
COCC(C)n1c(C)cc(C(=O)CSc2ncccn2)c1C (centres undefined)	8% (inactive)
CN(CC1COc2ccccc2O1)C(=O)Cn1cc(C(F)(F)F)ccc1=O (centres undefined)	0.56% (inactive)
CCCCN(C)C(=O)C1CCN(CCCc2ccccc2)CC1	21.2% (inactive)
CCCCN(C)C(=O)C1CCN(Cc2cccnc2)CC1	27.6% (inactive)
CCN(CC)C(=O)C1CCN(Cc2ccc(OCc3ccccc3)cc2)CC1	15.5% (inactive)
NC(=O)C1CCN(Cc2cccc(OCc3ccccc3)c2)CC1	21.4% (inactive)

SMILES	inhibition
CCN(CC)C(=O)C1CCN(Cc2cccc(OCc3ccccc3)c2)CC1	19.6% (inactive)
NC(=O)C1CCN(Cc2ccc(OCc3ccccc3)cc2)CC1	21.3% (inactive)
CCc1c(O)nc(SCC(=O)N2CCOCC2)n(-c2ccccc2)c1=O	9.22% (inactive)
Cc1cc(NC(=O)COC(=O)CNC(=O)c2cccs2)c([N+](=O)[O-])cc1C	10.5% (inactive)
O=C1OC(c2ccc(F)cc2)=N/C1=C\c1ccc(Br)o1	12.2% (inactive)
NC(=O)CC(NC(=O)c1ccccc1)c1ccc(N2CCN(c3ccccn3)CC2)c([N+](=O)[O-])c1 (centres undefined)	6.77% (inactive)
CC(C)CCNC(=O)CCCCn1c(=O)[nH]c2ccsc2c1=O	1.12% (inactive)
CCn1cc(C(=O)NC2CCCCC2)c(=O)c2ccc(C)nc21	6.08% (inactive)
CCOc1ccccc1OCCCCOc1ccccc1F	8.35% (inactive)
CCOc1ccccc1C(=O)N[C@H](C(=O)NNC(=O)c1cccs1)C(C)C	2.5% (inactive)
Cc1ccc(C)c(SCC(=O)NC(=O)NCc2ccccc2)c1	6.96% (inactive)
Cc1ccc(NC(=O)N2CCCC2C(=O)Nc2ccc(-n3cnnn3)c(C)c2)cc1 (centres undefined)	-9.47% (inactive)
CS(=O)(=O)N1CCN(C(=O)NC23CC4CC(CC(C4)C2)C3)CC1	-2.26% (inactive)
CN1CCCN(C2C3CC4CC(C3)CC2C4)CC1 (centres undefined)	14.8% (inactive)
C/C(=N/OCC(=O)Nc1ccc(C)cc1C)c1cccs1	17% (inactive)
Nc1c([N+](=O)[O-])c(=O)oc2ccccc12	3.99% (inactive)
O=c1cc(-c2ccccc2[N+](=O)[O-])oc2ccccc12	4.61% (inactive)
CN(C)S(=O)(=O)c1cccc(C(=O)c2nccn2C)c1	2.41% (inactive)
Cc1ccc(C(=O)Nc2ncc(C)s2)s1	3.92% (inactive)
Cc1ccc(-c2nc(C=Nc3ccc(O)cc3)c(O)o2)cc1	19% (inactive)
Cc1ccsc1C=Nc1ccc(O)cc1	18.4% (inactive)
COc1ccccc1NS(=O)(=O)c1cc(NC(=O)c2ccc(Cl)nc2)ccc1N1CCCC1	9.85% (inactive)

Reference: PubChem BioAssay AID624330 (Southern Research Specialized Biocontainment Screening …, 2012)
